Activity calls are given as the source filed them. How the calls were made is not given here.
Each compound was assayed on Aerobactin synthetase IucA (Klebsiella pneumoniae hvKP1) (assay: Biochemical IucA enzyme inhibition primary screen of the Spectrum library (AID 1346200;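 further: 100% = wells without compound and 0% = wells lacking enzyme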)). Details: malachite green pyrophosphate, A620, at 8 µM, active compounds read low.

Question: `O=C1OC2(c3ccc(O)cc3Oc3cc(O)ccc32)c2ccccc21` was tested. Which activity remaining did it give?
Answer: 111% (inactive)

Question: With `CC[C@H]1OC(=O)[C@H](C)[C@@H](O[C@H]2C[C@@](C)(OC)[C@@H](O)[C@H](C)O2)[C@H](C)[C@@H](O[C@@H]2O[C@H](C)C[C@H](N(C)C)[C@H]2O)[C@](C)(OC)C[C@@H](C)C(=O)[C@H](C)[C@@H](O)[C@]1(C)O` as the compound, how does the activity remaining read?
Answer: 119% (inactive)

Question: For `CN(C)/N=N/c1nc[nH]c1C(N)=O`, which activity remaining is on record?
Answer: 107% (inactive)

Question: With `CC(C)Oc1ccc2c(=O)cc(-c3ccccc3)oc2c1` as the compound, how does the activity remaining read?
Answer: 114% (inactive)

Question: For `CN1CCCN=C1COC(=O)C(O)(c1ccccc1)C1CCCCC1` (stereo not given), which activity remaining is on record?
Answer: 108% (inactive)

Question: Which activity remaining does the source give for `COc1cccc2c1C(=O)c1c(O)c3c(c(O)c1C2=O)C[C@@](O)(C(=O)CO)C[C@@H]3OC1C[C@H](N)[C@H](O)[C@H](C)O1` (stereo not given in full) here?
Answer: 87.4% (inactive)

Question: With `CC(=O)C1CCC2C3CC(=O)C4=CC(=O)CCC4(C)C3CCC12C` (stereo not given) as the compound, how does the activity remaining read?
Answer: 98.9% (inactive)

Question: Which activity remaining does the source give for `C[C@]12CCC3c4ccc(OC(=O)c5ccccc5)cc4CCC3C1CCC2=O` (stereo not given in full) here?
Answer: 116% (inactive)

Question: Which activity remaining does the source give for `Cc1cc(O)cc(=O)o1` here?
Answer: 116% (inactive)

Question: How did the activity remaining turn out when `Cc1nnc(NS(=O)(=O)c2ccc(N)cc2)s1` was run?
Answer: 113% (inactive)

Question: With `NS(=O)(=O)c1cc2c(cc1Cl)NC(CSCc1ccccc1)=NS2(=O)=O` as the compound, how does the activity remaining read?
Answer: 113% (inactive)

Question: With `CC1(C)CC[C@]2(C(=O)O)CC[C@]3(C)C(=CCC4[C@@]5(C)CC[C@@H](O)C(C)(C)C5CC[C@]43C)C2C1` (stereo not given in full) as the compound, how does the activity remaining read?
Answer: 118% (inactive)

Question: Which activity remaining does the source give for `CCCc1nn(C)c2c(=O)[nH]c(-c3cc(S(=O)(=O)N4CCN(C)CC4)ccc3OCC)nc12` here?
Answer: 97% (inactive)

Question: Which activity remaining does the source give for `COc1cc2ccc(=O)oc2c(O)c1O` here?
Answer: 112% (inactive)

Question: For `CC(=O)O[C@@H]1CC2C(C)(C)CCC(=O)[C@]2(C)C2CC[C@@]3(C)[C@H](c4ccoc4)OC(=O)C4OC43[C@@]21C` (stereo not given in full), which activity remaining is on record?
Answer: 113% (inactive)

Question: With `OC[C@H]1O[C@@H](Oc2ccc(O)cc2)[C@H](O)[C@@H](O)[C@@H]1O` as the compound, how does the activity remaining read?
Answer: 115% (inactive)

Question: Which activity remaining does the source give for `CCC(C)C(=O)O[C@@H]1C[C@@]2(C)[C@H](c3ccoc3)OC(=O)CC23OC2(C)OC34[C@H](OC(=O)C(C)C)[C@@]3(O)[C@@H](OC(=O)C5(C)OC5C)[C@@]5(C)C[C@]3(O)[C@@](C)([C@H]5CC(=O)OC)C14O2` (stereo not given in full) here?
Answer: 112% (inactive)

Question: For `O=C1CN(/N=C/c2ccc([N+](=O)[O-])o2)C(=O)N1`, which activity remaining is on record?
Answer: 78.3% (inactive)

Question: For `CO[C@]12C[C@@H](COC(=O)c3cncc(Br)c3)CN(C)[C@@H]1Cc1cn(C)c3cccc2c13`, which activity remaining is on record?
Answer: 108% (inactive)

Question: `COc1ccc([C@H]2COc3c(ccc(O)c3OC)C2)c(OC)c1O` was tested. Which activity remaining did it give?
Answer: 89.5% (inactive)

Question: How did the activity remaining turn out when `CCCCCN=C(N)N/N=C/c1c[nH]c2ccc(OC)cc12` was run?
Answer: 108% (inactive)

Question: How did the activity remaining turn out when `OC[C@@H](O)C(O[C@@H]1O[C@H](CO)[C@H](O)[C@H](O)[C@H]1O)[C@H](O)[C@@H](O)CO` (stereo not given in full) was run?
Answer: 116% (inactive)

Question: For `CCCc1nc2c(C)cc(-c3nc4ccccc4n3C)cc2n1Cc1ccc(-c2ccccc2C(=O)O)cc1`, which activity remaining is on record?
Answer: 123% (inactive)

Question: How did the activity remaining turn out when `COC(=O)c1c(OC)cc2c(c1C)Oc1c(Cl)c(OC(C)=O)c(Cl)c(C)c1C(=O)O2` was run?
Answer: 98.6% (inactive)

Question: For `O=C(Cc1ccccc1)NO`, which activity remaining is on record?
Answer: 109% (inactive)

Question: `CC(C)(O)[C@@H]1Cc2cc3ccc(=O)oc3cc2O1` was tested. Which activity remaining did it give?
Answer: 113% (inactive)

Question: Which activity remaining does the source give for `O=c1oc2c(O)c(O)cc3c(=O)oc4c(O)c(O)cc1c4c23` here?
Answer: 91.8% (inactive)

Question: With `CO[C@H]1[C@@H](O)[C@@H](C)O[C@H](O[C@H]2CCC3(C)C4CCC5(C)[C@@H](C6=CC(=O)OC6)CC[C@]5(O)[C@@H]4CC[C@]3(O)C2)[C@@H]1O` (stereo not given in full) as the compound, how does the activity remaining read?
Answer: 113% (inactive)

Question: Which activity remaining does the source give for `COc1ccc(C(Cl)=C(c2ccc(OC)cc2)c2ccc(OC)cc2)cc1` here?
Answer: 117% (inactive)

Question: With `O=C(O)CCCc1ccccc1` as the compound, how does the activity remaining read?
Answer: 111% (inactive)

Question: With `COc1cc(OC)c2c(OC)c(-c3ccc4c(c3)OCO4)c(=O)oc2c1` as the compound, how does the activity remaining read?
Answer: 95.4% (inactive)

Question: Which activity remaining does the source give for `Nc1cc(-c2ccncc2)c[nH]c1=O` here?
Answer: 122% (inactive)

Question: For `Cc1ccc2c(c1)CC[C@H]1CC(=O)CC[C@]21C`, which activity remaining is on record?
Answer: 112% (inactive)

Question: Which activity remaining does the source give for `CCCCN(CCCC)CCCOC(=O)c1ccc(N)cc1` here?
Answer: 90% (inactive)

Question: How did the activity remaining turn out when `O=C(O[C@@H]1Cc2c(O)cc(O)cc2O[C@@H]1c1cc(O)c(O)c(O)c1-c1c([C@H]2Oc3cc(O)cc(O)c3C[C@H]2OC(=O)c2cc(O)c(O)c(O)c2)cc(O)c(O)c1O)c1cc(O)c(O)c(O)c1` was run?
Answer: 111% (inactive)
